Test results from PubChem BioAssay AID588719 (Southern Research Specialized Biocontainment Screening …, 2011).
The campaign covered roughly 1,500 compounds. About 920 (61%) were called active. So high a share suggests a set chosen from earlier hits. Some of the results follow. Potency and affinity values are given separately. Values without a mark were called inactive. The rule behind the calls is not given here.

Experiment: Vero 76 cell cytotoxicity, dose response, cytotoxicity control for VEEV inhibitor project (AID 588719)
Settings: Vero 76 cells viability, cytotoxicity counter-screen; series mostly up to 25 µM; viability: at the top concentration

SMILES | viability [%]
OCC1(CCOc2ccccc2)CCN(Cc2nc3ccc(F)cc3[nH]2)CC1 | 82.4
COc1ccc(S(=O)(=O)N2CCC(C(=O)N[C@@H](C)C(=O)NCc3ccc(F)cc3)CC2)cc1 | 88.8
COc1ccc(C(=O)/C=C/C(=O)N(CC(=O)NC2CCCCC2)Cc2ccccc2OC)c(O)c1 | 93.6
CCCN1C(=O)c2ccccc2NC1c1ccc(OC)cc1O (centres undefined) | 79.5
CCN1CCN(Cc2nc3ccc([N+](=O)[O-])cc3c(=O)n2-c2ccccc2F)CC1 | 79.8
Cc1onc(C(=O)Nc2cccc(C(F)(F)F)c2)c1[N+](=O)[O-] | 76.4
CC1(NS(=O)(=O)c2ccc(Cl)s2)CCS(=O)(=O)C1 (centres undefined) | 92.2
C/C(=N/OCO/N=C(\C)c1ccccc1)c1ccccc1 | 85.1
O=S(=O)(Nc1nc2ccccc2nc1NCc1ccco1)c1ccc(F)cc1 | 96
O=S(=O)(c1ccc(Cl)cc1)N1CCN(C(=S)Nc2ccccc2F)CC1 | 87.5
CCC1CCCCN1S(=O)(=O)c1ccc(NC(=O)c2nc(S(C)(=O)=O)ncc2Cl)cc1 (centres undefined) | 95.8
CC(C)(C)OC(=O)[C@H](Cc1ccccc1)NC(=O)c1nc[nH]c1C(=O)N1CCN(C(=O)OC(C)(C)C)CC1 | 73.2
C[C@@H](NC(=O)c1nc[nH]c1C(=O)N1CCN(C(=O)OC(C)(C)C)CC1)c1ccccc1 | 92.1
CCn1c2ccccc2c2cc(NC(=O)c3ccc(=O)oc3)ccc21 | 88.2
CN(C)CCOCCOc1ccc(Cl)cc1C(C)(C)C | 77
O=c1cc(-c2ccccc2)nc(/C=C/c2ccccc2)[nH]1 | 92.5
Cc1nonc1OC(C)CNCCNc1ccc([N+](=O)[O-])cc1 (centres undefined) | 93.8
COc1ccc(-n2c(CN3CCC(C(N)=O)CC3)nc3ccc([N+](=O)[O-])cc3c2=O)c(OC)c1 | 96.6
CCn1cc(C(=O)O)c(=O)c2cc(F)c(N3CCN(C(=S)NC(=O)c4ccc(F)cc4)CC3)cc21 | 96.5
S=c1[nH]nc(-c2ccccn2)n1/N=C/c1ccc(-c2ccccc2Br)o1 | 89.9
O=C(O)c1cccnc1Nc1ccc(Cl)cc1 | 77.5
O=C(Nc1ccc(Cl)cc1C(=O)c1ccccn1)c1ccccc1 | 85.4
Cc1cc(C(=O)Cn2nnc3ccccc3c2=O)c(C)n1-c1ccccc1F | 74.2
Cc1ccc(C)c(-n2cc(CNC(C)Cn3cncn3)c(-c3ccccc3)n2)c1 (centres undefined) | 89.9
O=C(N/N=C(\CC(=O)c1cccs1)C(F)(F)F)c1ccncc1 | 75

SMILES | viability [%]
CCOC(=O)c1oc2ccc(S(=O)(=O)n3nc(-c4ccc(C)cc4)cc3N)cc2c1C | 75.5
COc1ccccc1/C=C/C(=O)c1ccc(NC(C)=O)cc1 | 84.5
CC(=O)Nc1ccc(S(=O)(=O)Nc2nc(C)nc3sc4c(c23)CCC4)cc1 | 88.4
CCOC(=O)c1c(CSC(=N)N)n(-c2ccccc2)c2cc(Br)c(OC(C)=O)cc12 | 81.1
CC(C)=CCN1CCN(Cc2cccc3nccnc23)CC1CCO (centres undefined) | 96.6
Cc1ccc(/C([O-])=C(/C(=S)Nc2ccc(SC(F)F)cc2)[n+]2ccccc2)cc1[N+](=O)[O-] | 80.7
Cc1ccc(/C=N/NC(=O)C[n+]2ccccc2)s1 | 96
Cc1ccc(NC(=O)NCc2ccc3[nH]c(C)cc3c2)cc1 | 85.9
COc1cc(/C=C/C(=O)c2c(O)ccc3c(C)cc(=O)oc23)ccc1O | 76.5
Cc1ccc(/C=C/c2onc(C)c2S(=O)(=O)N2CCC(C(=O)N3CCN(C)CC3)CC2)cc1 | 72.2
O=C(NC(Cc1c[nH]c2ccccc12)C(=O)Nc1ccc(F)cc1)c1cccs1 (centres undefined) | 70.5
S=c1[nH]nc(-c2ccccc2)n1/N=C/c1ccc(-c2ccccc2Cl)o1 | 73.6
Cc1ccc(NC(=O)c2ncn(CCCNCC3CCCCC3)n2)cc1C | 76.9
CCOc1ccccc1NC(=O)c1cc(S(=O)(=O)NCc2ccco2)ccc1F | 80
CN1CCc2cccc3c2[C@H]1Cc1ccc(O)c(O)c1-3 | 93.6
COc1ccc2cc(-c3cc(C(=O)O)c4ccccc4n3)ccc2c1 | 79.3
CCOc1ccc(NC(=O)c2c(NC(=O)CN3CCN(C)CC3)sc3c2CCC3)cc1 | 71.5
CCOc1ccc(NC(=O)Cn2sc3nc(C)cc(C)c3c2=O)cc1 | 82.7
CC(C)CC1c2[nH]c3ccccc3c2CCN1CCCn1cccn1 (centres undefined) | 81.5
Nc1ncnn1Cc1ccccc1 | 95.4
CCOC(=O)C1=NN(C(=O)c2ccc(OC)cc2)C(O)(c2ccc(Cl)cc2)C1 (centres undefined) | 91.5
CCC(=NN=C(CC)c1ccccc1O)c1ccccc1O | 95
C#CCOc1ccc(C2C3=C(CC(C)(C)CC3=O)N(CC(=O)O)C3=C2C(=O)CC(C)(C)C3)cc1OC | 91.7
O=c1c2cccnc2[nH]c(=S)n1CCCN1CCN(c2ccccc2F)CC1 | 70.8
O=C(NCc1ccccc1)C(=O)Nc1nc(-c2ccccc2)cs1 | 80.5

SMILES | viability [%]
Cc1cccc(-n2c(O)c(C=Nc3ccccc3-c3n[nH]c(=S)[nH]c3=O)c3ccccc3c2=O)n1 | 102
O=C(CNC(=O)C1COc2ccccc2O1)N/N=C\c1ccc(Cl)cc1 (centres undefined) | 89.8
Nc1ccc(C(=O)OCCCc2nc3cc4ccccc4cc3[nH]2)cc1 | 96.1
CN(C)CCNc1nc2sc3c(c2c(=O)n1-c1ccccc1)CCCCC3 | 72.7
Cc1ccc(-c2cc(-c3ccco3)c3c(N)c(C(=O)NN)oc3n2)cc1 | 80.4
CCn1ncc(CN2CCC(C(=O)Nc3cccc(-c4cccc(F)c4)c3)CC2)c1C | 80.2
Cc1cccc(-c2ccc(NC(=O)C3CCN(CC4CC4)CC3)cc2)c1 | 89.7
Cc1cccn2c(=O)c3cc(C#N)c(=NC(=O)c4cccs4)n(CC(C)C)c3nc12 | 85.9
COCCNC(=S)NCc1ccc2[nH]c3c(c2c1)CCCC3 | 89.9
Cc1cc2nc3c(=O)[nH]c(=S)[nH]c3nc2cc1NC(=O)C(F)(F)F | 83
Cc1cccnc1CN1CCN(Cc2nc(C(c3ccccc3)c3ccccc3)no2)CC1 | 91.9
CN1CCc2nc(SCc3cccc(Br)c3)c(C#N)cc2C1 | 87.3
COc1ccc2sc(N(CCCN(C)C)C(=O)c3ccc(S(=O)(=O)N(C)C4CCCCC4)cc3)nc2c1 | 79.1
COc1ccc2sc(N(CCCN(C)C)C(=O)c3ccc(S(=O)(=O)N(C)Cc4ccccc4)cc3)nc2c1 | 87.9
O=C(NNC(=O)c1cc2cc(OC(F)(F)F)ccc2[nH]1)c1ccc(Cl)cc1 | 87.9
NNC(=O)c1n[nH]c(=O)c2ccccc12 | 94.6
Cc1cccc(CS(=O)(=O)c2ncc(Cl)c(C(=O)NCc3ccccc3)n2)c1 | 90.3
CCOc1ccc(N2C(=O)CC(Sc3nc4ccc(OCC)cc4s3)C2=O)cc1 (centres undefined) | 100
CCOc1ccc(Cn2c(=O)sc3ccccc32)cc1 | 83.2
Cc1ccc2nc(-c3ccc(NC(=S)NCC(C)(C)CN(C)C)cc3)sc2c1 | 89.8
Cc1nc(-c2ccccn2)sc1C(=O)Nc1ccc(Cl)c(Cl)c1 | 75.4
CC12CCC(C(=NO)C1=O)C2(C)C (centres undefined) | 109
O=[N+]([O-])c1ccc(CNC2CCCc3ccccc32)cc1 (centres undefined) | 88
COCCCNCCCCOc1ccc(OCc2ccccc2)cc1 | 75.8
CN(C)c1ccc(P(=O)(OCc2ccccc2)C(O)c2ccccc2)cc1 (centres undefined) | 83

SMILES | viability [%]
CC(Oc1ccccc1F)C(=O)Nc1ccc2ccccc2c1 (centres undefined) | 87.3
CCOc1ccccc1Nc1nnc(SC(C)C(=O)Nc2nc(-c3ccccc3)cs2)s1 (centres undefined) | 79.9
Cc1cc(C(=O)OC(C)C(=O)Nc2nc(-c3ccccc3)cs2)c(C)o1 (centres undefined) | 88.3
CC(Oc1ccc(F)cc1)C(=O)Nc1ccc2ccccc2c1 (centres undefined) | 93.3
Cc1cccc(-n2nc([N+](=O)[O-])c(=NC3CCN(Cc4ccccc4)CC3)n2O)c1 | 85.3
Cc1ccc(C)c(NC(=S)NCCN(C2CCCCC2)C2CCCC2)c1 | 87.6
CCOc1ccc(-n2c(=O)c3sccc3n(Cc3cccc([N+](=O)[O-])c3)c2=O)cc1 | 87.9
COC(=O)Cn1c(=O)c(C(=O)CCl)c(N)n(Cc2ccccc2)c1=O | 82.1
Cc1ccc(C(=O)C[n+]2ccccc2C)cc1[N+](=O)[O-] | 80.7
Cc1nn(C(C)C(=O)Nc2ccccc2Cl)c(=O)c2nn(-c3ccccc3)c(C)c12 (centres undefined) | 83.4
Cc1ccc(S(=O)(=O)N2C[C@@H](C)[C@]3(C2)[C@H](O)[C@H](OC(=O)Nc2cccs2)C[C@H]2C(=O)N(c4ccccc4)C(=O)[C@H]23)cc1 | 71.4
COc1ccc(/C=C2\CCCC3C2=NN(C(=O)CSc2n[nH]c(N)n2)C3c2ccc(OC)cc2)cc1 (centres undefined) | 84.7
Cc1ccc2[nH]c(CN3CCC(CO)(CC4CCCCO4)CC3)c(C)c2c1 (centres undefined) | 72.8
COc1cc(C(=O)O/N=C2/C=CC(=O)C(C)=C2C)cc(OC)c1OC | 87.6
CC[C@@H](O)C[C@H]1CCC[C@@]2(C[C@@H]3OC(=O)/C=C/[C@@](C)(O)[C@@H](O)[C@H](C)[C@@H](O)[C@H](OC4CCC(N(C)C)C(C)O4)[C@@H](O)[C@](C)(O)CCCCC/C=C/[C@@H]4CC(C)(C)O[C@@]4(O)C[C@H](O2)[C@H]3C)O1 (some centres undefined) | 6.04
COc1ccccc1NC(=O)c1cc2ccccc2o/c1=N\O | 77.5
O=C(Cc1cccc2ccccc12)Nc1ccc(Br)cc1C(=O)O | 82.4
CCOC(=O)N1CCN(C(=O)CNC2CCCCCCC2)CC1 | 93.7
COc1ccc(/C=C/C(=O)NC(=S)N2CCN(c3ccccc3OC)CC2)cc1 | 93.5
C=CCN=c1scc(-c2ccccc2)n1/N=C/c1ccccn1 | 62.1
N#C/C(=C/c1ccc(-c2ccc([N+](=O)[O-])cc2)o1)c1nnc(N2CCOCC2)n1-c1ccccc1 | 92
O=C(O)c1ccccc1NC(=O)c1ccccc1Nc1ccccc1 | 84.6
Cc1cccc2c(=O)n(C(=O)c3ccccc3)c(N)nc12 | 75
Cc1ccc2c(c1)c1c3n2CCN(CC(O)CNC(C)C)C3CCC1 (centres undefined) | 81.5
